In ChEMBL document CHEMBL2218924, “A broad activity screen in support of a chemogenomic map for kinase signalling research and drug discovery” (Biochem J, 2013) one finds residual activity data, which are given here for two molecules.

The target of test [1] is T1, Mitogen-activated protein kinase kinase kinase 7 (Homo sapiens) (UniProt O43318).
T1 sequence (whole entry): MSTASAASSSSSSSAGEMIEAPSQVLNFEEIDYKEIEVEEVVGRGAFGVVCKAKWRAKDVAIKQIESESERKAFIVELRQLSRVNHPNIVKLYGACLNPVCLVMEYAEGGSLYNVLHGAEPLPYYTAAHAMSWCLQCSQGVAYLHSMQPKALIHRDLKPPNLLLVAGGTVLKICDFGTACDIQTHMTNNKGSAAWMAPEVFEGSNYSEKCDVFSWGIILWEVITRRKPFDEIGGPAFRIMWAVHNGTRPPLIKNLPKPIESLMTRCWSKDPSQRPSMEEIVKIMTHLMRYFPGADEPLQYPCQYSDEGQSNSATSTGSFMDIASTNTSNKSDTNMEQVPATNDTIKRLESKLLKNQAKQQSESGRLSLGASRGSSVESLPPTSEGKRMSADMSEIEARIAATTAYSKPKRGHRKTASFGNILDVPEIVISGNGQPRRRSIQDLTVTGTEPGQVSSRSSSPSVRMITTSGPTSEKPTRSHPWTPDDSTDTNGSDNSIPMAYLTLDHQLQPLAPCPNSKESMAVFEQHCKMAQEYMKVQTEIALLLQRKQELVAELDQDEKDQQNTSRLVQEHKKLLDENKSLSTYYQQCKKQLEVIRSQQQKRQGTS
Conditions: at 1 µM.

Test [2] addresses T1, Mitogen-activated protein kinase kinase kinase 7 (Homo sapiens). The following applies: at 10 µM.
The target in test [3] is T2, Serine/threonine-protein kinase TAO2 (Homo sapiens) (UniProt Q9UL54).
T2 sequence (whole entry): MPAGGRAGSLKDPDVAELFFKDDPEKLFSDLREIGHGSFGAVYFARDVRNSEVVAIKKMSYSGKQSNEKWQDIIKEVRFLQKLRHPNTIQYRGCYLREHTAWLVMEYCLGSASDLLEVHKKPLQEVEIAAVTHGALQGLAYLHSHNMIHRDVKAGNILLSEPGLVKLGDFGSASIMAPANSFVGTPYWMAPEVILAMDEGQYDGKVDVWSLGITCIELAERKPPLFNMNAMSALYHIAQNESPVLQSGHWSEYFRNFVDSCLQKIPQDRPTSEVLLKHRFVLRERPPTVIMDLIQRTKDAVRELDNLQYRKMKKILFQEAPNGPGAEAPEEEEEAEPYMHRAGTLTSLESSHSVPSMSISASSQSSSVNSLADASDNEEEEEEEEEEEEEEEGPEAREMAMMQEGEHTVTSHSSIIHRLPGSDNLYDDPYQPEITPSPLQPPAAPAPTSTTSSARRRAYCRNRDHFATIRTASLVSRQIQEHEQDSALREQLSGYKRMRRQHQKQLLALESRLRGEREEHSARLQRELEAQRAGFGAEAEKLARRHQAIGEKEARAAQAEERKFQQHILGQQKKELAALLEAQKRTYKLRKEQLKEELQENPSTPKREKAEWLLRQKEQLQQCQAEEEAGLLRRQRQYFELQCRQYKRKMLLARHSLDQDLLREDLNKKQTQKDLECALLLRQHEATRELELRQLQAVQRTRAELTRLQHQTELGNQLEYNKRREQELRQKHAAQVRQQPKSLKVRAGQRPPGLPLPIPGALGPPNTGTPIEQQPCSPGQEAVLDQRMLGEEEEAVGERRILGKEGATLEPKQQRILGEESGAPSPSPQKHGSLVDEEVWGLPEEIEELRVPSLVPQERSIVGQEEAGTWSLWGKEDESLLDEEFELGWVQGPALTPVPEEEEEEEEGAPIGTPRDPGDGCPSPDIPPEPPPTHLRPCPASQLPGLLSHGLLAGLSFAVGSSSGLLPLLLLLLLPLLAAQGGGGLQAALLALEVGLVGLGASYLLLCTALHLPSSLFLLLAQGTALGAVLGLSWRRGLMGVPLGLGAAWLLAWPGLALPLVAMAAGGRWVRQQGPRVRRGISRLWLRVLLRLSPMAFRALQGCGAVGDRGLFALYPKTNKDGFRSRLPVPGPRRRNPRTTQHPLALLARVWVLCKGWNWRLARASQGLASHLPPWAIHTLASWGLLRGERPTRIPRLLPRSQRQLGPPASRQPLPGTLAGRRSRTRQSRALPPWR
Conditions: at 1 µM.

Test [4] addresses T2, Serine/threonine-protein kinase TAO2 (Homo sapiens). Conditions: at 10 µM.
Test [5] has as its target T3, Serine/threonine-protein kinase TBK1 (Homo sapiens) (UniProt Q9UHD2).
T3 sequence (whole entry): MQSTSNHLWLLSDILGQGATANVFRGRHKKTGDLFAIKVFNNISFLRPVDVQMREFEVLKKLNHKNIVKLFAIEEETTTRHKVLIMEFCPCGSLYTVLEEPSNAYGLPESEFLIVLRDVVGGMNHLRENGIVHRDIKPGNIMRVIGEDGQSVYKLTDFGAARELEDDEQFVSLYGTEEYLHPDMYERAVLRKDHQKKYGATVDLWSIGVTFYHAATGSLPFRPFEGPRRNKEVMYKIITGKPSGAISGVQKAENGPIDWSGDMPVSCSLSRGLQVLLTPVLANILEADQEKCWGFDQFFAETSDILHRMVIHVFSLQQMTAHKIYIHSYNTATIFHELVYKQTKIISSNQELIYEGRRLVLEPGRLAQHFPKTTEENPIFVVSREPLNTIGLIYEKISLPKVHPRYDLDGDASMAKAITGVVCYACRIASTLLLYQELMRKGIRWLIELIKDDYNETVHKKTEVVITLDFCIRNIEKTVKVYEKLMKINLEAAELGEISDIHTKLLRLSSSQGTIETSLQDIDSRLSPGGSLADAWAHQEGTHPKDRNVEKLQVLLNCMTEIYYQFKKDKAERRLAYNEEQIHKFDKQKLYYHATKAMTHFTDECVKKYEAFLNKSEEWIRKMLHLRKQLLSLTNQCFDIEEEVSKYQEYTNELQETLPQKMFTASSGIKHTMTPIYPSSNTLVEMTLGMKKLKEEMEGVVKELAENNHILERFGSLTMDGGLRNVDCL
The following applies: at 1 µM.

Test [6] has as its target T3, Serine/threonine-protein kinase TBK1 (Homo sapiens). Conditions: at 10 µM.
The target of test [7] is T4, TGF-beta receptor type-1 (Homo sapiens) (UniProt P36897).
T4 sequence (whole entry): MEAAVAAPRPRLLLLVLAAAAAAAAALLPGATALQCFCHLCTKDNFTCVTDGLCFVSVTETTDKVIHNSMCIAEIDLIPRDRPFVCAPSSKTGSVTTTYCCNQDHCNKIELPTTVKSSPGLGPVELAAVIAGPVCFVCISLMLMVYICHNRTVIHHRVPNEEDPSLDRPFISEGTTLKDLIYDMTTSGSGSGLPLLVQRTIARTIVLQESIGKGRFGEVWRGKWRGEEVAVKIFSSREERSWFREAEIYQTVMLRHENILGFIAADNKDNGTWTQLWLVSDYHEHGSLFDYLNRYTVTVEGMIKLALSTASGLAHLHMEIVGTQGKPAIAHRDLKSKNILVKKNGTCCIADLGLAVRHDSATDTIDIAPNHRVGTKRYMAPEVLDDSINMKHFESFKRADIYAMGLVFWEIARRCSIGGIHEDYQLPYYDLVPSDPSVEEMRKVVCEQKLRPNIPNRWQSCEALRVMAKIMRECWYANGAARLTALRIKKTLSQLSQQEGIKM
The following applies: at 1 µM.

The target in test [8] is T4, TGF-beta receptor type-1 (Homo sapiens). Conditions: at 10 µM.
Test [9] deals with T5, Serine/threonine-protein kinase TAO1 (Homo sapiens) (UniProt Q7L7X3).
T5 sequence (whole entry): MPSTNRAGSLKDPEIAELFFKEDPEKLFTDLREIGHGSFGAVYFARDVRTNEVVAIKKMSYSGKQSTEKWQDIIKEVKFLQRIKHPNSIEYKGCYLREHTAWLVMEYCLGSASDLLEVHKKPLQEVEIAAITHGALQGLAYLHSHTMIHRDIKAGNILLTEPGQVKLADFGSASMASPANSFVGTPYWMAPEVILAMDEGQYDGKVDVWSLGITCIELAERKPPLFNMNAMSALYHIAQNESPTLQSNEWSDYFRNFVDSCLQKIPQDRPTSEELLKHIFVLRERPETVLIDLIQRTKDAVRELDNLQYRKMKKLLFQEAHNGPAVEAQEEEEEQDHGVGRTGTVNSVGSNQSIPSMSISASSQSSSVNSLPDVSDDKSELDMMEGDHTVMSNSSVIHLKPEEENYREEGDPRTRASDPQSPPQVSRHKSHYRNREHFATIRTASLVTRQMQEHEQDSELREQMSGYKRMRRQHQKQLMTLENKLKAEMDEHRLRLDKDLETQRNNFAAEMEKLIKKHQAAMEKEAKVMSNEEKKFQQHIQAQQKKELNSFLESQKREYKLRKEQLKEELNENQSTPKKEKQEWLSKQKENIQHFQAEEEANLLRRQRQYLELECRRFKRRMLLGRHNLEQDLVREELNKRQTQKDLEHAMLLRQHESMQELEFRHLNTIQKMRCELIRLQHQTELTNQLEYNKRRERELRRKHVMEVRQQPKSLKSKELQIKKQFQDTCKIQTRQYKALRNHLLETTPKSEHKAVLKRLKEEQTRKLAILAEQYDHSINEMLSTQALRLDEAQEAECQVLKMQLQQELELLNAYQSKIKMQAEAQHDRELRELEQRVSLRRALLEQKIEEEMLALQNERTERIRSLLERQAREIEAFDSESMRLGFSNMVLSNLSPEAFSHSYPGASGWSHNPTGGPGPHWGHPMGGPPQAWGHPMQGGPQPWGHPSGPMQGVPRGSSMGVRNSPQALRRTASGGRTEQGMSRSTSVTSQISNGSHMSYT
Conditions: at 1 µM.

The target in test [10] is T5, Serine/threonine-protein kinase TAO1 (Homo sapiens). Conditions: at 10 µM.
In test [11] the target is T6, Serine/threonine-protein kinase TAO3 (Homo sapiens) (UniProt Q9H2K8).
T6 sequence (whole entry): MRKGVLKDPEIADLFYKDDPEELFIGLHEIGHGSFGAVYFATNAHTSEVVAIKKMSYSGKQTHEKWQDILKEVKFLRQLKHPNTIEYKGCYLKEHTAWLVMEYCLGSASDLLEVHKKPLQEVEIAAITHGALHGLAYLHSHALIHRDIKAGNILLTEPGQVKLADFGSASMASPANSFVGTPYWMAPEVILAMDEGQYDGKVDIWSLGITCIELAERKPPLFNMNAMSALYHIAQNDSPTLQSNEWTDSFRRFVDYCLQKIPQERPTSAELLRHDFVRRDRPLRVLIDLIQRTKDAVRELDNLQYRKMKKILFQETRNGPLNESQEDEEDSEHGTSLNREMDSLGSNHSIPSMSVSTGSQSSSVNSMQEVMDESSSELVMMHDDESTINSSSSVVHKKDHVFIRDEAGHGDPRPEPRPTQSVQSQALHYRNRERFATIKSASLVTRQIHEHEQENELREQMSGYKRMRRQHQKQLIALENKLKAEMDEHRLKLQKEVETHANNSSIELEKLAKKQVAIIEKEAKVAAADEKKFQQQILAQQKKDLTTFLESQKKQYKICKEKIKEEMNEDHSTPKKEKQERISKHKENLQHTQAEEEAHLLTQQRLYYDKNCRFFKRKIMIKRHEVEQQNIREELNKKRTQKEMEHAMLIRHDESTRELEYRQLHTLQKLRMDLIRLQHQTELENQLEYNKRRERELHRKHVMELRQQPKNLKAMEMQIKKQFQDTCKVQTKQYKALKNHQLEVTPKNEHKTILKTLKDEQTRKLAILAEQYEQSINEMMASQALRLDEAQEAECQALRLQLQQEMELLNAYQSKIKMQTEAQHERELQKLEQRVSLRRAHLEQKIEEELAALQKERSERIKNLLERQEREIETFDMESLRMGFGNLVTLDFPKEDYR
Conditions: at 1 µM.

Test [12] concerns the target T6, Serine/threonine-protein kinase TAO3 (Homo sapiens). The following applies: at 10 µM.
The target of test [13] is T7, Inhibitor of nuclear factor kappa-B kinase subunit alpha (Homo sapiens) (UniProt O15111).
T7 sequence (whole entry): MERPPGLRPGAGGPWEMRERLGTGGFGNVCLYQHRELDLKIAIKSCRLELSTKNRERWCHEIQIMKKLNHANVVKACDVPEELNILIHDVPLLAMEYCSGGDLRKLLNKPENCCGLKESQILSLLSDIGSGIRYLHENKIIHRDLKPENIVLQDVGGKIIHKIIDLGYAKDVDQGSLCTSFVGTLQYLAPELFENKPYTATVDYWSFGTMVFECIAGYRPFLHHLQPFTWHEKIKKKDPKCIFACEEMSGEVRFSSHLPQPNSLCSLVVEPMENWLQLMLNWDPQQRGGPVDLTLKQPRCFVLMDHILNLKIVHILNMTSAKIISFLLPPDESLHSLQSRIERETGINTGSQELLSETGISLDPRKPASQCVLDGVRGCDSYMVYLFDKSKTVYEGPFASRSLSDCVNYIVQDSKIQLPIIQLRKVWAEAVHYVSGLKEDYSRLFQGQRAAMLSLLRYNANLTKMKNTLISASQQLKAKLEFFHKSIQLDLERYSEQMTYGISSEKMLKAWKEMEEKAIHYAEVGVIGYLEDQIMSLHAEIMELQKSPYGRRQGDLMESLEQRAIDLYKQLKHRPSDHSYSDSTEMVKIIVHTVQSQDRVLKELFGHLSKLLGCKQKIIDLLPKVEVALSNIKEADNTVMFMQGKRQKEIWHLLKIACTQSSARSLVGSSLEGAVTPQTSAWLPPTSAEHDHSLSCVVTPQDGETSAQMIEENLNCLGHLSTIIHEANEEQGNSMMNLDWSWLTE
Conditions: at 1 µM.

The target in test [14] is T7, Inhibitor of nuclear factor kappa-B kinase subunit alpha (Homo sapiens). Conditions: at 10 µM.
The target of test [15] is Insulin receptor (Homo sapiens) (UniProt P06213). Conditions: at 1 µM.
Sequence of Insulin receptor (Homo sapiens) (P06213 28-758 limits assumed): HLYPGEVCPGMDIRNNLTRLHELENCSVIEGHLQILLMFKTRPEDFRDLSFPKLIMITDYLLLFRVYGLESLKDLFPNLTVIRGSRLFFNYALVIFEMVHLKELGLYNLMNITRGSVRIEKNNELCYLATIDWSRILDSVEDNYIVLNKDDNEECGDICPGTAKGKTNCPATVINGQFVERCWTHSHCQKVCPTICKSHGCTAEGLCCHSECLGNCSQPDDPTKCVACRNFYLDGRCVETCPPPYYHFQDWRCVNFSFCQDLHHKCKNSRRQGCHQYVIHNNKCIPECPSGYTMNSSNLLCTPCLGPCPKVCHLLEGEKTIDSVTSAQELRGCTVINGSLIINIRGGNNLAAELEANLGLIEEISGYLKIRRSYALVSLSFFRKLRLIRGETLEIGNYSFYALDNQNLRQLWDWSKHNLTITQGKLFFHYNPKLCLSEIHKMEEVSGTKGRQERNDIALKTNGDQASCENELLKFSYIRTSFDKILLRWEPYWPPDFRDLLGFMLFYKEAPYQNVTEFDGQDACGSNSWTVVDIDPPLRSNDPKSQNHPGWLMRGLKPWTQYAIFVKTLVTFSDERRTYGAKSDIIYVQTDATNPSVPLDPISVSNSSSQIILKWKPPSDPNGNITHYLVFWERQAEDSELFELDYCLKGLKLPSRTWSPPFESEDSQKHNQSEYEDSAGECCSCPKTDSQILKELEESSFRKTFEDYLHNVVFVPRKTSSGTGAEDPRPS
Sequence of Insulin receptor (Homo sapiens) (P06213 763-1382 limits assumed): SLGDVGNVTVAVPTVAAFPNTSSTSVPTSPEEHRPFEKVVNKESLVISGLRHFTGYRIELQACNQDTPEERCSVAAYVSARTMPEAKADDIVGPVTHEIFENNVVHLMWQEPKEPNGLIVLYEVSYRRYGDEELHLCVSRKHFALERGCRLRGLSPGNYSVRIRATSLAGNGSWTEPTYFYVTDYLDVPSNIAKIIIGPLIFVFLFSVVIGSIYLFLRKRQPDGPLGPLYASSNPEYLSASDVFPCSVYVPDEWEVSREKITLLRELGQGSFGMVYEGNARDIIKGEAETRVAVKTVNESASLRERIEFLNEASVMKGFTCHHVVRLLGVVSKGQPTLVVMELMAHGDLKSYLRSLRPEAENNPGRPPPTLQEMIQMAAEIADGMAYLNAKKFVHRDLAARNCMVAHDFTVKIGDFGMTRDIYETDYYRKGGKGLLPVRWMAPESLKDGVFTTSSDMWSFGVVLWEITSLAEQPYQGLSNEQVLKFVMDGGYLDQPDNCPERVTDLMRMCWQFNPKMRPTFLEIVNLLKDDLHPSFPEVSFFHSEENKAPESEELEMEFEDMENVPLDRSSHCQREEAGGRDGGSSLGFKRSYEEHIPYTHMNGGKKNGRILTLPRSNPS

In the case of `CC(C)N(CCC(=O)c1ccc2ccccc2c1)Cc1ccccc1`, the residual activity came to 87% in [1]; 86% in test [2]; 100% in test [3]; 88% in [4]; 52% in [5]; 51% in [6]. Moreover, the residual activity turned out to be 76% in test [7] and 74% in test [8].

Take `Cn1sc(=O)n(Cc2ccccc2)c1=O`: the residual activity in [1] was 85%; in test [2], 79%; in test [9], 87%; in test [10], 85%; in [3], 95%; in [4], 91%. The residual activity was determined as 91% in test [11]; 91% in test [12]; 61% in [5]; 55% in [6]; 77% in test [7]; 72% in test [8]. The figures for the residual activity in [13], in [14] and in [15] were 91%, 93% and 93%, respectively.
